From PubChem
Most compounds without a hit are left out; they make up all but 4.6% or so of the library.
SKKanGAS inh – blocks kanamycin growth of S. pyogenes SKKanGAS strain | 300,000 compounds, 1.3% hits | BacTiter-Glo, 6 h | inhibition, % at 7.5 µM;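 active = mean replicate score, as percent of positive control median, at least 50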;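 also: strain carries kanamycin resistance gene driven by streptokinase promoter and grows in 40 µg/ml kanamycin; loss of luminescence reflects streptokinase promoter inhibition or plain growth inhibition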
tim23-1 inh – inhibits growth of tim23-1 mutant yeast; S. cerevisiae tim23-1 growth, BacTiter-Glo luminescence, 24 h; inhibition, % at 20 µM; 330,000 compounds, 1.3% hits; AID 463212;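 active = growth inhibition of the mutant yeast at or above 50%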;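 also: temperature-sensitive mutant grown at 25 °C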
NLRP3 yeast inh – blocks the NALP3 inflammasome reconstituted in yeast | inhibition, % at 10 µM | 330,000 compounds, 0.39% hits | AID 2825 | Yeast reconstituted NLRP3/ASC/caspase-1, beta-gal luminescence, 24 h;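 active = inhibition of 50% or more; inactive = inhibition below 50%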
tim10-1 inh – inhibits growth of tim10-1 mutant yeast. AID 463190. inhibition, % at 20 µM. 330,000 compounds, 2.2% hits. S. cerevisiae tim10-1 ts strain growth, BacTiter-Glo, 24 h;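 active = inhibition of at least 40%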;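 also: mutant grown at 25 °C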
TIM10 inh – TIM10 yeast growth inhibition. S. cerevisiae TIM10 strain growth, BacTiter-Glo luminescence, 24 h. inhibition, % at 10 µM. 330,000 compounds, 1.4% hits;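 active = inhibition of 40% or more at the single tested concentration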;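 also: wild-type TIM10 isogenic control strain grown at permissive 25 °C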
tim10-1 conf – confirmation of tim10-1 mutant yeast growth inhibitors. 7,400 compounds, 56% hits. shares compounds with tim10-1 inh. AID 463213. S. cerevisiae tim10-1 ts strain growth, BacTiter-Glo, 24 h. inhibition, % at 20 µM;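 active = inhibition of yeast growth at or above a set limit in either of two repeat tests at 20 µM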;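 also: tim10-1 mutant grown at permissive 25 °C to find synthetic lethal compounds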
TIM10 conf – TIM10 yeast growth inhibition, confirmed | S. cerevisiae tim10 strain growth, BacTiter-Glo luminescence, 24 h | 4,600 compounds, 63% hits | shares compounds with TIM10 inh | inhibition, % at 10 µM;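 active = inhibition of yeast growth at or above a set limit in either of two replicates at 10 µM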; also: this counterscreen used the strain with wild-type TIM10
A number is an active result.

How did O=C(COc1ccc2ccccc2c1)Nc1ccc(S(=O)(=O)N2CCCCCC2)cc1 do in these assays?
SKKanGAS inh: inactive; tim23-1 inh: inactive; NLRP3 yeast inh: inactive; tim10-1 inh: 41; TIM10 inh: 46; tim10-1 conf: 37; TIM10 conf: inactive

Results for CCN(CC)c1ncnc2c1ncn2Cc1c(Cl)cccc1Cl ?
SKKanGAS inh: inactive; tim23-1 inh: inactive; NLRP3 yeast inh: inactive; tim10-1 inh: 50.0; TIM10 inh: 42.4; tim10-1 conf: 36.5; TIM10 conf: inactive

Results for O=C(Nc1nc2ccc(Cl)cc2s1)C1CC1 ?
SKKanGAS inh: inactive; tim23-1 inh: inactive; NLRP3 yeast inh: inactive; tim10-1 inh: 40.6; TIM10 inh: 45.9; tim10-1 conf: 42.8; TIM10 conf: 46.2

Results for N/C(=N\OC(=O)Cc1ccccc1)c1cccc(Br)c1 ?
SKKanGAS inh: inactive; tim23-1 inh: inactive; NLRP3 yeast inh: inactive; tim10-1 inh: inactive; TIM10 inh: inactive

Results for Cc1onc(-c2ccccc2Cl)c1C(=O)NC1CCCCCC1 ?
SKKanGAS inh: inactive; tim23-1 inh: inactive; NLRP3 yeast inh: inactive; tim10-1 inh: inactive; TIM10 inh: inactive

What do the screens show for `N/C(=N\OC(=O)Cc1cccc2ccccc12)c1ccccn1`?
SKKanGAS inh: inactive; tim23-1 inh: inactive; NLRP3 yeast inh: inactive; tim10-1 inh: 60; TIM10 inh: 43; tim10-1 conf: 49; TIM10 conf: 38

Results for Cc1nc2ccccc2n1/N=C/c1ccc([N+](=O)[O-])o1 ?
SKKanGAS inh: inactive; tim23-1 inh: inactive; NLRP3 yeast inh: inactive; tim10-1 inh: 74; TIM10 inh: 78; tim10-1 conf: 72; TIM10 conf: 88

What do the screens show for `Cc1ccc(C(=O)Nc2nc3ccccc3s2)s1`?
SKKanGAS inh: inactive; tim23-1 inh: inactive; NLRP3 yeast inh: inactive; tim10-1 inh: inactive; TIM10 inh: inactive

Results for CCCN(CCC)C1CC(=O)N(Cc2ccccc2)C1=O (configuration not stated) ?
SKKanGAS inh: inactive; tim23-1 inh: inactive; NLRP3 yeast inh: inactive; tim10-1 inh: 53.3; TIM10 inh: 41.5; tim10-1 conf: 47.1; TIM10 conf: 38.6

Results for CC(NC(=O)c1ccccc1NC(=O)CN1CCc2ccccc2C1)c1ccccc1 (configuration not stated) ?
SKKanGAS inh: inactive; tim23-1 inh: inactive; NLRP3 yeast inh: inactive; tim10-1 inh: inactive; TIM10 inh: inactive

What do the screens show for `CCCCC(=O)Nc1ccc(C(=O)N(CC)c2ccccc2C)cc1`?
SKKanGAS inh: inactive; tim23-1 inh: inactive; NLRP3 yeast inh: inactive; tim10-1 inh: inactive; TIM10 inh: inactive

What do the screens show for `O=[N+]([O-])c1nn(-c2ccc3c(c2)OCCO3)n(O)c1=NC1CCCCC1`?
SKKanGAS inh: inactive; tim23-1 inh: inactive; NLRP3 yeast inh: inactive; tim10-1 inh: 56; TIM10 inh: 49; tim10-1 conf: 46; TIM10 conf: 43

What do the screens show for `COc1ccc(OCC(=O)O/N=C(\N)Cc2ccc(Cl)cc2Cl)cc1`?
SKKanGAS inh: inactive; tim23-1 inh: inactive; NLRP3 yeast inh: inactive; tim10-1 inh: 64; TIM10 inh: 50; tim10-1 conf: 63; TIM10 conf: 46

Results for CCOc1nc(Nc2ccc(OC)cc2)nc(N2CCOCC2)n1 ?
SKKanGAS inh: inactive; tim23-1 inh: inactive; NLRP3 yeast inh: inactive; tim10-1 inh: inactive; TIM10 inh: inactive

Results for N/C(Cc1cccc2ccccc12)=N\OC(=O)c1ccc2c(c1)OCO2 ?
SKKanGAS inh: inactive; tim23-1 inh: inactive; NLRP3 yeast inh: inactive; tim10-1 inh: 48; TIM10 inh: 60; tim10-1 conf: 39; TIM10 conf: 32

Results for COc1ccc(CC(=O)O/N=C(\N)Cc2cccc3ccccc23)cc1 ?
SKKanGAS inh: inactive; tim23-1 inh: inactive; NLRP3 yeast inh: inactive; tim10-1 inh: 44; TIM10 inh: 48; tim10-1 conf: 50; TIM10 conf: 53

How did Fc1ccc(-c2cc(-c3ccccc3)nc(-n3cccn3)n2)cc1 do in these assays?
SKKanGAS inh: inactive; tim23-1 inh: inactive; NLRP3 yeast inh: inactive; tim10-1 inh: 51.0; TIM10 inh: 58.7; tim10-1 conf: 46.2; TIM10 conf: 45.6

How did CSc1nc2ccc(S(=O)(=O)N3CCOCC3)cc2s1 do in these assays?
SKKanGAS inh: inactive; tim23-1 inh: inactive; NLRP3 yeast inh: inactive; tim10-1 inh: inactive; TIM10 inh: inactive
